This passage reports max response and Potency results from PubChem BioAssay (NCATS).

Where “and” joins values, the source holds several entries; their conditions need not be identical. Equal entries are not always repeated. Results filed as inconclusive are left out. A number with no mark means an inactive call. Calls of active or inactive are those of the source. Calls follow the shape of the dose curve; as a rule, active = well fitted curve in the direction sought with a large enough effect; inconclusive = small, poorly fitted or top-dose-only effect, or another doubt; inactive = no such curve, though single readings can be large or run the other way.
% is scaled to controls: 0 for no effect and ±100 for the full control effect; potency is read from the fitted curve at half-maximal effect.

This assay can be described thus: qHTS Assay for Identifying Gametocytocidal Compounds (AID 743244).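 As to max response: actives lower the fluorescent signal which means gametocytes are killed.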 To be noted: P. falciparum 3D7 stage III-V gametocytes, alamarBlue, 72 h; max response: stronger effect = lower value. The procedure, abridged:
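3D7 gametocytes, stages III–V, 20,000/well; cpd 72 h, 37 °C/5% CO2; + alamarBlue 24 h; fluor. Ex 525/Em 598.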
A general note: In qHTS, concentration-response curves come from the screen itself.
Take `CCCCCC=CCC=CCCCCCCCC(=O)OCC`: the max response was 0.796%.

On to `CCCCN1CCCC1C(=O)Nc1c(C)cc(C)cc1C` (configuration not stated), for which the max response was -5.69%.

As to `C[C@]12CCC(=O)C=C1[C@@H]1C[C@@H]1[C@H]1[C@@H]3[C@@H]4C[C@@H]4[C@@]4(CCC(=O)O4)[C@@]3(C)CC[C@@H]12`, the max response was 5.27%.

In the case of `CCOC(=O)n1ccn(C)c1=S`, the max response was 21.8%.

On to `CN(C)CCOc1ccccc1Cc1ccccc1`, for which the max response was -21.1%.

For `COc1ccc(OC)c(C(O)CNC(=O)CN)c1` (configuration not stated), the max response was -3.82%.

Consider `CCCCC(=O)O[C@]1(C(=O)CO)CC[C@H]2[C@@H]3CCC4=CC(=O)CC[C@]4(C)[C@H]3[C@@H](O)C[C@@]21C`, for which the max response is 5.31%.

Consider `CC(=O)OCC(=O)[C@@]1(O)CC[C@H]2[C@@H]3CCC4=CC(=O)C=C[C@]4(C)[C@H]3[C@@H](O)C[C@@]21C`, for which the max response was -0.763%.

As for `CCN(CC)C(=O)/C(C#N)=C/c1cc(O)c(O)c([N+](=O)[O-])c1`, the max response is -6.8%.

`Cc1cc(O)c(C(C)C)cc1Cl`: the max response is -3.92%.

Regarding `CCCCOc1ccc(OCCCN2CCOCC2)cc1`, the max response is 1.4%.

Consider `COc1cccc(OC)c1C(=O)N[C@@H]1C(=O)N2[C@@H]1SC(C)(C)[C@@H]2C(=O)O`, for which the max response was -0.927%.

As for `COc1c2occc2c(OC)c2c(=O)cc(C)oc12`, the max response was 22.1%.

`CN1[C@@H]2CC[C@H]1CC(OC(=O)c1c[nH]c3ccccc13)C2` (some centres not stated): the max response was 7.82%.

In the case of `CC(C)(C(=O)c1cccnc1)c1cccnc1`, the max response is 4.59%.

In the case of `COC(=O)CCc1ccc(OCC(O)CNC(C)C)cc1` (configuration not stated), the max response was 1.13%.

Regarding `Nc1ccc(/C=C/c2ccc(N)cc2S(=O)(=O)O)c(S(=O)(=O)O)c1`, the max response is 1.42%.

With `Cc1cccn2c(=O)c(-c3nnn[nH]3)cnc12`, the max response was -1.77%.

Turning to `CCCCCCCCCCCCCCCCOP(=O)([O-])OCC[N+](C)(C)C`, the max response was -10.8%.

On to `O=C1OC2(c3ccc(O)cc3Oc3cc(O)ccc32)c2ccccc21`, for which the max response was -13.2% and 24.2%.

With `O=c1[nH]c(=O)n([C@H]2C[C@H](O)[C@@H](CO)O2)cc1C(F)(F)F`, the max response is 15%.

As for `CC(=O)Oc1ccc2c(c1)CC[C@@H]1[C@@H]2CC[C@]2(C)[C@@H](O)CC[C@@H]12`, the max response was 0.116%.

`OC[C@H]1O[C@@H](n2cnc3c(=S)nc[nH]c32)[C@H](O)[C@@H]1O`: the max response was -4.52%.

As for `C/C=C/c1ccc(OC)cc1`, the max response was 16%.

Regarding `CCN(CC)CCOC(=O)C(c1ccccc1)C1CCCCC1` (configuration not stated), the max response was 15%.

For the compound `O=C(OCCOCCO)c1ccccc1Nc1cccc(C(F)(F)F)c1`, the max response was 12.2%.

`C#C[C@]1(OC(C)=O)CC[C@H]2[C@@H]3CCC4=C[C@@H](OC(C)=O)CC[C@@H]4[C@H]3CC[C@@]21C`: the max response is -2.21% and -10.1%.

Consider `CN1CCN(C(c2ccccc2)c2ccccc2)CC1`, for which the max response was -1.32%.

`CC(=O)OCC(=O)NCCCOc1cccc(CN2CCCCC2)c1`: the max response was 8.95% and 5.62%.

For `CCCC(=O)Nc1ccc(OCC(O)CNC(C)C)c(C(C)=O)c1` (configuration not stated), the max response is 19.2%.

As to `Cc1c(C)n(CCN(C)C)c2ccc(C(=O)OCCN(C)C)cc12`, the max response was 8.04%.

On to `CC(C)(CO)[C@@H](O)C(=O)NCCCO`, for which the max response is 14.7%.

On to `CC(C)n1nc(-c2cc3cc(O)ccc3[nH]2)c2c(N)ncnc21`, for which the max response is -4.02%.

In the case of `CCOC(=O)c1cccc(N)c1`, the max response was -5.91%.

`CC(C)COC(=O)c1ccc(N)cc1`: the max response was 10.2%.

As to `NC(=O)C(=O)N/N=C/c1ccc([N+](=O)[O-])o1`, the Potency is 17.8 µM (active).

With `CC(=O)Oc1ccc(C(=C2CCCCC2)c2ccc(OC(C)=O)cc2)cc1`, the max response is 9.87%.
